In PubChem BioAssay AID2546 (National Center for Advancing Translational Sciences (NCATS), 2010):
Screen size: about 310,000 compounds; about 11,000 (3.5%) were called active. Inconclusive results (about 8%) are left out. This is one part of a sample in which actives are shown more often than they occur. Values without a mark were called inactive. The call rests on the fitted dose curve; in most records, active means well fitted inhibition curve with a large enough effect; inconclusive means small, poorly fitted or top-dose-only effect, or effect the other way; inactive means flat fitted curve, though single readings scatter.

Assay: VP16 counterscreen qHTS for inhibitors of ROR gamma transcriptional activity;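 further: Gal4-VP16 expression switched on by copper sulfate through the metallothionein promoter; nearly all actives have a fitted effect of over 50% in size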
Settings: Drosophila S2 Gal4-VP16 UAS-luciferase, luminescence, 20 h; series mostly up to 53.6 µM; activity, negative = inhibition: at the top concentration
On the % scale 0 is the no-effect control and ±100 the full control effect; potency means the concentration at half of the fitted maximal effect.

Going from CN1c2ccc([N+](=O)[O-])cc2C(C)(C)C12C=Cc1cc(C(=O)O)ccc1O2 (stereo not drawn) to O=C(NNS(=O)(=O)c1ccc(F)cc1)c1ccc([N+](=O)[O-])cc1Cl, the “activity, negative = inhibition” value rises from 1.53% to 2.59%.

Compared with Cc1nn(Cc2ccccc2)c(Cl)c1C(=O)OC1CCOC1=O (stereo not drawn), CC(C)c1ccc(C(=O)OC2CCOC2=O)cc1 (stereo not drawn) is higher in “activity, negative = inhibition” value: -5.18% for the first, 13.4% for the second.

First: O=C(CNC(=O)OCc1ccccc1)NC1CCCCNC1=O (stereo not drawn)
Second: O=C(CNC(=O)c1ccc(Br)o1)NCC1CCCO1 (stereo not drawn)
The “activity, negative = inhibition” value of the first is lower: -9.12% for the first, 1.42% for the second.

Compared with Cc1cc(=O)n2[nH]c(-c3cccc(Cl)c3)cc2n1, CCN(CC)c1ccc(/C=N/Nc2nc(C)cc(=O)[nH]2)cc1 is lower in “activity, negative = inhibition” value: 14.2% for the first, -3.48% for the second.

Going from CCOc1ccc(C(C(=O)NC2CCCC2)N(C(=O)c2snc(C(N)=O)c2N)C2CCCC2)cc1 (stereo not drawn) to COc1ccc(C(=O)NC2CC2)cc1OC1CCN(C/C=C/c2ccccc2)CC1, the “activity, negative = inhibition” value falls from 13.5% to -1.34%.

Compared with COc1ccccc1Cn1c(CO)nc2ccccc21, COCn1c(COc2ccccc2)nc2ccccc21 is higher in “activity, negative = inhibition” value: -7.92% for the first, 25.9% for the second.

Going from Cc1ccccc1CCNC(=O)C1CCC(=O)N(Cc2ccc(Cl)cc2)C1 (stereo not drawn) to Cc1nn(CCCC(=O)NCc2ccccc2Cl)c(=O)c2nccn12, the “activity, negative = inhibition” value rises from -3.56% to -1.04%.

First: CCCn1cc(S(=O)(=O)c2ccc(C)cc2)c(=O)c2cc(OCC)ccc21
Second: CCOc1ccc2[nH]c(C(=O)N/N=C/c3cccc(OC)c3OC)cc2c1
The “activity, negative = inhibition” value of the first is lower: 1.59% for the first, 4.44% for the second.

First: Cc1ccc(C(=O)NCCNC(=O)c2cnccn2)cc1
Second: CCN(CC)c1ccc(/C=N/NC(=O)CNC(=O)c2cccnc2)cc1
The “activity, negative = inhibition” value of the first is higher: 7.02% for the first, 2.67% for the second.

First: Cc1cc(C)nc(N/N=C/c2ccncc2)n1
Second: O=C(N/N=C/c1ccoc1)c1ccc(Cl)cc1Cl
The “activity, negative = inhibition” value of the first is lower: -5.52% for the first, -4.59% for the second.

Going from Cc1cc(=O)n2nc(N3CCC(C(=O)Nc4c(F)c(F)c(F)c(F)c4F)CC3)sc2n1 to CCOC(=O)C1CCN(C(=O)Cn2nc(C)c3c(C)n(-c4ccccc4)nc3c2=O)CC1, the “activity, negative = inhibition” value falls from -2.93% to -3.98%.

First: COc1ccc(S(=O)(=O)N2CCSCC2)cc1
Second: CN(C)S(=O)(=O)c1cccc(C(=O)OCC(=O)N2CCCC2=O)c1
The “activity, negative = inhibition” value of the first is higher: 10.7% for the first, -3.49% for the second.

Compared with O=C(COc1ccc(Cl)cc1)Nc1ccc2c(c1)OCO2, COc1ccc(C(=O)NCc2nnc(SCC(=O)Nc3cccc(OC)c3)o2)cc1 is higher in “activity, negative = inhibition” value: -6.13% for the first, -0.7% for the second.

First: O=c1oc2ccccc2cc1-c1csc(Nc2ccc(O)cc2)n1
Second: Cc1cc(O)ccc1-c1cnc2ccccc2n1
The “activity, negative = inhibition” value of the first is higher: 1.22% for the first, -20.2% for the second.

Going from C=Cn1cc[n+](CC(=O)c2ccc(OC)c(OC)c2)c1 to COc1cc(C(=O)NCc2nnc(SCC(=O)c3ccc(Cl)cc3)o2)cc(OC)c1OC, the “activity, negative = inhibition” value falls from -1.6% to -6.58%.

Going from Cc1ccc(-n2c(C)cc(/C=N\NC(=O)CC(=O)NC(C)C)c2C)cc1 to CC(C)c1ccc(NC(=O)[C@@H](NC(=O)N2CC(=O)Nc3ccccc32)C(C)C)cc1, the “activity, negative = inhibition” value rises from -7.74% to 12.5%.

First: COc1ccccc1C(=O)NC(CCSC)C(=O)NNC(=O)c1csc(N2CCOCC2)n1 (stereo not drawn)
Second: Cn1c(N2CCOCC2)c(C=O)c2ccccc21
The “activity, negative = inhibition” value of the first is lower: 1.56% for the first, 8.57% for the second.

First: CCOc1ccc(C(=O)COC(=O)c2ccc(-n3cnnn3)cc2)cc1
Second: CCOC(=O)c1ccc(NC(=O)C2CC(=O)Nc3nc4ccccc4n32)cc1 (stereo not drawn)
The “activity, negative = inhibition” value of the first is lower: 0.0156% for the first, 2.42% for the second.

Going from CN(C)CCCn1c(=O)n(Cc2ccccc2)c(=O)c2c3c(sc21)CCCCC3 to CCCc1nc2sc3c(c2c(=O)n1NC(=O)CCCl)CCCC3, the “activity, negative = inhibition” value rises from -8.02% to 10.2%.

Going from S=C(NNC(=S)NC1CC2CCC1C2)NC1CC2C=CC1C2 (stereo not drawn) to S=C(NNC(=S)NC1CC2C=CC1C2)NC1CC2C=CC1C2 (stereo not drawn), the “activity, negative = inhibition” value rises from -2.56% to 4.85%.

Going from Cc1nn(C(C)C(=O)NCCC2=CCCCC2)c(=O)c2nn(-c3ccccc3)c(C)c12 (stereo not drawn) to CSc1ccccc1NC(=O)c1ccc2c(c1)CCN2S(C)(=O)=O, the “activity, negative = inhibition” value falls from 8.83% to -7.46%.

First: CC(Oc1ccccc1[N+](=O)[O-])C(=O)N/N=C/c1ccoc1 (stereo not drawn)
Second: Cc1ccc(N/C=C/C(=O)c2ccccc2)cc1C
The “activity, negative = inhibition” value of the first is higher: -9.18% for the first, -55.9% for the second.

Going from CC1CCC(NS(=O)(=O)c2ccc3c(c2)CC(=O)N3)CC1 (stereo not drawn) to Cc1occc1C(=O)NC1CCCN(Cc2ccc(CC(C)C)cc2)C1 (stereo not drawn), the “activity, negative = inhibition” value falls from 2.3% to -15.5%.

First: CCOc1cc(/C=C/c2nc3ccccc3c(=O)[nH]2)cc(Br)c1OC
Second: C=CCOc1c(Br)cc(/C=N\n2nnnc2N)cc1OC
The “activity, negative = inhibition” value of the first is lower: -2.15% for the first, 8.19% for the second.

First: C=CCOC(=O)C1=C(C)NC(C)=C(C(=O)OCC=C)C1c1cccs1
Second: COc1cccc(CCNC(=O)c2cccc(NC(=O)C3=C(C)OCCS3)c2)c1
The “activity, negative = inhibition” value of the first is higher: 0.696% for the first, -17.2% for the second.

Going from Cc1cc(SCC(=O)c2ccccc2)nc(SCC(=O)c2ccccc2)n1 to O=C(Cc1ccccc1)Nc1ccc(C(=O)Nc2ccccc2C(=O)O)cc1, the “activity, negative = inhibition” value rises from -16.5% to 5.24%.

For CCOc1ccc(CN2CCN(Cc3ccc4cc(F)ccc4n3)CC2CCO)cc1 (stereo not drawn), the “activity, negative = inhibition” value was -6.33%.

In the case of O=C(OC1CCOC1=O)c1ccc(-c2nc3ccccc3s2)s1 (stereo not drawn), the Potency is reported as 1 µM (active).
With C=C1C(=O)C23C(O)C1CCC2[C@]12COC3(O)C(O)C1C(C)(C)CC[C@H]2O (stereo partly drawn) the Potency was 2.51 µM (active).
For COCc1nc2ccccc2n1Cc1ccccc1Br, the Potency was 5.62 µM (active).
In the case of CCN(CC)c1ccc(/C=N/Nc2nc(C)cc(C)n2)c(O)c1, the Potency is reported as 4.47 µM (active).
For CCN(CC)c1ccc(/C=N/NC(=O)c2cnccn2)c(O)c1, the Potency was 5.62 µM (active).
With Cc1ccc(Nc2nc(-c3ccc(O)cc3O)cs2)nc1 the Potency was 11.2 µM (active).
In the case of Cc1cc(/C=N/NC(=O)CC2(C)OCCO2)c(C)n1-c1ccc(Cl)c(Cl)c1, the Potency is reported as 12.6 µM (active).
With CCn1c(=S)[nH]c2sc3c(c2c1=O)CCCCC3 the Potency was 1.12 µM (active).
For CC(C)c1ccc(NC(=S)NC2CC3C=CC2C3)cc1 (stereo not drawn), the Potency was 11.2 µM (active).
With CC(C)c1cc(C(=O)N/N=C/c2ccoc2)c(O)c(C(C)C)c1 the Potency was 3.16 µM (active).
For CCOc1c(Br)cc(/C=C2\C(=O)N(CCC#N)N=C2C)cc1OC, the Potency was 11.2 µM (active).
With CCOC(=O)C1=C(C)Nc2nc3ccccc3n2C1c1cccs1 (stereo not drawn) the Potency was 5.01 µM (active).
For Cc1cc(C)nc(S/C=C/C(=O)c2ccccc2)n1, the Potency was 3.55 µM (active).
With COc1cc(C(=O)NCc2nnc(SCC(=O)Nc3nc4ccc(C)cc4s3)o2)cc(OC)c1OC the Potency was 3.16 µM (active).

Molecule Cc1ccccc1-n1c(C)cc(/C=N/NC(=O)c2ccc(CN3CCOCC3)cc2)c1C has an activity, negative = inhibition of -2.91% [at 0.365 µM].
